Screening results (PubChem)
NPC1 promoter act: NPC1 promoter activation | Huh7 NPC1 promoter luciferase reporter, 24 h | 320,000 tested, 2.4% active | AID 485313 | Potency, µM (highest dose often 9.22 µM), inactives show top-dose activation, usual class: activators; further: % of control where 0% means no effect; nearly all actives have a fitted effect of over 60% in size
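Luminescence read-out of NPC1 promoter-driven luciferase in stably transfected Huh7 cells; compounds delivered in DMSO and left 24 h at 37C, 5% CO2, qHTS titration format.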
Rab9 promoter act: activators of Rab9 promoter; Huh7 Rab9 promoter-luciferase reporter, luminescence, 24 h; Potency, µM (series often up to 9.22 µM), for the others: at the highest dose activation, negative = inhibition, hits mostly activators; 320,000 tested, 2.8% active; AID 485297; further: % of control where 0% means no effect; nearly all actives have a fitted effect of over 60% in size
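Rab9 promoter-driven luciferase in stably transfected Huh7 cells; 1500 cells/well rested 2 h, exposed to compound in DMSO for 24 h at 37 °C, 5% CO2. Luminescence read 10 min after adding luciferase reagent at ambient temperature.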
SMN2 splice up: SMN2 splice variant enhancement; HEK293 SMN2-luciferase splicing reporter, luminescence, 30-36 h; Potency, µM (top dose mostly 46.1 µM), for inactives: at the top dose activity change, positive = activation, hits mostly activators; 210,000 tested, 2.8% active; AID 1458; further: % of control where 0% means no effect; nearly all actives have a fitted effect of over 55% in size
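qHTS luciferase splicing reporter: luminescence rises when SMN2 exon 7 is included in transfected HEK293 cells. Compound exposure lasted 30-36 h at 37C, with 4.5 mM final sodium butyrate as control, followed by a ONE-Glo read.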
KinaseGlo FLuc: Kinase-Glo luciferase inhibition (counter-screen); Q27757; Kinase-Glo luciferase, ATP luminescence, 8 min; Potency, µM (highest dose often 38.3 µM), for the others: at the top dose activity change, negative = inhibition, actives largely listed as inhibitors; 200,000 tested, 0.28% active; further: on the % scale 0 is the no-effect control and ±100 the full control effect; nearly all actives have a fitted effect of over 60% in size
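Inhibition of Kinase-Glo luciferase light generation was assessed at 10 uM ATP in pH 7.2 imidazole buffer, with luminescence measured after eight minutes at ambient temperature.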
ELG1 genotoxic: inducers of genotoxicity in HEK293T ELG1-luciferase cells | AID 504466 | 330,000 tested, 1.3% active | Potency, µM (highest dose often 46 µM), for the others: at the top dose activity change, positive = activation, hits mostly activators | HEK293T ELG1-luciferase reporter, luminescence, 16 h; further: % of control where 0% means no effect; nearly all actives have a fitted effect of over 60% in size
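After overnight (16 hr) compound treatment at 37 °C, ELG1-luciferase HEK293T cells were lysed with ONE-Glo; luminescence quantified 30 min later at room temperature.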
FLuc modulator: counter-screen for miR-21 project: firefly luciferase inhibitors or activators. purified FLuc, Km substrates, luminescence inhibition. Potency, µM (doses to about 57.5 µM), for inactives: at the top dose activity change, negative = inhibition, most hits filed as inhibitors. 360,000 tested, 6.9% active. AID 588342;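 further: plate controls were vehicle for no effect and reference inhibitor for full effect; nearly all actives have a fitted effect of over 55% in size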
Target sequence (P08659 whole entry, looked up): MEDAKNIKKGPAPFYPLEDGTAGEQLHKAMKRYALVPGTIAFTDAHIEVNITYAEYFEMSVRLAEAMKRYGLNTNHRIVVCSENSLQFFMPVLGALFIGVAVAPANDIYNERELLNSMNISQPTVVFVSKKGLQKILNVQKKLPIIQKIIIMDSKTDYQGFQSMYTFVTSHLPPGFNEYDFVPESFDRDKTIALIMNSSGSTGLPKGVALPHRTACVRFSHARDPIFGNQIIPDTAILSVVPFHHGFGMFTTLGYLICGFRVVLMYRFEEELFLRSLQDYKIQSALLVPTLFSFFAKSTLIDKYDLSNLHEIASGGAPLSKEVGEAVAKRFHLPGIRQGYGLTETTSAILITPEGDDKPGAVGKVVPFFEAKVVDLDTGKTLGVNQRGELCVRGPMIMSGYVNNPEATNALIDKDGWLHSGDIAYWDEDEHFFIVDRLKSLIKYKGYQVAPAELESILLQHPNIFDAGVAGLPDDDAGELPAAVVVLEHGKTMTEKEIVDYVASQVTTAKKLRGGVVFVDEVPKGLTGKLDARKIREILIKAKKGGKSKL
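Biochemical qHTS of compounds, final roughly 60 µM downward over six points, against 10 nM purified firefly luciferase using Km concentrations of substrates (10 uM D-luciferin, 10 uM ATP) in Tris acetate pH 7.5 buffer; luminescence output.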
The depositor's hits bear a star; ? = inconclusive; nt = no result given; [ ] = another dose, or the depositor's remark. The list is not random: actives were taken first. Their share in the collection is about 7.3%. The call rests on the fitted dose curve; in most records, active means well fitted curve in the direction sought with a large enough effect; inconclusive means small, poorly fitted or top-dose-only effect, or another doubt; inactive means no such curve, though single readings can be large; an effect the other way counts as inactive or inconclusive. Potency means the concentration at half of the fitted maximal effect.

SMILES	NPC1 promoter act	Rab9 promoter act	SMN2 splice up	KinaseGlo FLuc	ELG1 genotoxic	FLuc modulator
O=C(N/N=C\c1cccnc1)c1ccc(Cl)s1	1%	16%	nt	nt	?	13µM*
COc1ccc(NC2=C(c3ccc(OC)cc3)C(=O)c3ccccc32)cc1	6%	12%	-4%[1.84 µM]	-4%	5%	-2%
CC(C)(C)C(=O)Nc1ccc(C(=O)OC2CCCCC2)cc1	1.4µM*	1.4µM*	35µM*	-2%	?	4.3µM*
NC(=O)C1CCN(c2nc(-c3cc4ccccc4o3)cs2)CC1	?	?	nt	nt	4%	11µM*
COCCCNC(=S)NNC(=O)c1cc(C2CC2)nc2ccccc12	-1%	-4%	nt	nt	2%	12µM*
COC(=O)c1ccc2nc(NC(=O)C(C)C)sc2c1	2µM*	1.1µM*	5.6µM*	1%	?	8.5µM*
COc1ccc(CN2CCN(C(=O)Cn3nc(C)n4cccc4c3=O)CC2)c(OC)c1OC	-2%	8%	nt	nt	-2%	-1%
CCCCN1CCc2c([nH]c3ccc(C)cc23)C1=O	2.8µM*	3.5µM*	?	-3%	26%	2.4µM*
CN1CCN(C(=O)c2ccc(Cn3cc(Cl)cn3)o2)CC1	2%	3%	nt	nt	1%	2%
Fc1ccc(C2=Nn3c(Cc4ccccc4F)nnc3SC2)cc1	-5%	10%	-1%	-1%	2%	5%
CN(C)c1ccc(NC(=O)CN2CCc3ccccc3C2)cc1	29%	?	nt	nt	?	24µM*
O=S(=O)(Nc1nc2ccccc2nc1N1CCc2ccccc2C1)c1ccc(Br)cc1	-2%	-2%	?	-8%	?	15µM*
COc1ccc(-c2nnc(NC(=O)C3CCCO3)s2)cc1 (stereo not given)	2.5µM*	4µM*	24%	-7%	?	12µM*
CC(C)Nc1nnc(SCC(=O)Nc2ccc3c(c2)C(=O)c2ccccc2C3=O)s1	?	3.5µM*	14µM*	2%	-4%	?
CCc1sc(C(=O)Nc2ccc(NC(C)=O)cc2)cc1C	11%	23%	6%	1%	?	-18%
S=c1[nH]nc(-c2cc(-c3ccccn3)nc3ccccc23)o1	-2%	0%	nt	nt	0%	4%
CCOC(=O)CNc1c(-c2ccc(O)cc2)nc2ccccn12	3%	24%	-1%	-7%	4%	?
COc1ccc(OC(=O)c2ccc3nsnc3c2)cc1	2%	-1%	1%	-9%	2%	7.6µM*
CC(C)CCn1cnc2c(sc3nc4c(cc32)CSC(C)(C)C4)c1=O	1µM*	0.63µM*	-5%	1%	?	0.6µM*
CCOC(=O)CSc1nnc(-c2ccccc2)o1	-2%	0%	-7%	0%	2%	?
CCN(CC)c1ccc(C(=O)OCC(=O)Nc2sccc2C#N)cc1	3.2µM*	2.8µM*	10µM*	5%	?	12µM*
CN(CCOc1ccccc1)S(=O)(=O)c1ccccc1C#N	0%	2%	nt	nt	-1%	-2%
Cc1nn(-c2ccccc2)c(C)c1CNC(=O)c1ccc(S(=O)(=O)NCc2ccco2)cc1	nt	nt	nt	nt	6%	nt
COc1cccc(/C=N/NC(=O)c2ccc(=O)[nH]n2)c1O	0%	-7%	nt	nt	10%	3.4µM*
Cc1ccc(C(=O)NC2CCN(S(=O)(=O)c3ccc(C)cc3)CC2)cc1	-12%	-4%	nt	1%	3%	1%
SMILES	NPC1 promoter act	Rab9 promoter act	SMN2 splice up	KinaseGlo FLuc	ELG1 genotoxic	FLuc modulator
O=C(Cc1ccc([N+](=O)[O-])cc1)NNC(=O)c1ccc2c(c1)OCO2	1%	3%	nt	nt	10%	6%
CC(C)(C)C(=O)Oc1ccc2cc(-c3ccc4ccccc4n3)c(=O)oc2c1	?	?	14µM*	2%	?	-12%
Cc1nnc(NCCc2ccccc2)c2ccccc12	1.6µM*	1.4µM*	nt	nt	9.2µM*	7.6µM*
O=C1NC(=S)S/C1=C\c1cc2ccccc2nc1N1CCCCC1	-4%	-3%	nt	nt	-15%	-1%
O=C(CCS(=O)(=O)Cc1ccccc1)Nc1nncs1	-3%	11%	nt	nt	1%	-1%
COc1cc(C(CC(=O)N2CCCC2)c2c(OC)cc(OC)c3c(-c4ccccc4)cc(=O)oc23)cc(OC)c1OC (stereo not given)	-5%	-5%	nt	nt	-6%	2%
Cc1cccc(CC(=O)Nc2c(C(=O)Nc3cccc(F)c3)oc3ccccc23)c1	nt	nt	9%	nt	nt	-1%
Cc1ccc(O)c(NC(=O)c2cc(-c3cccs3)on2)c1	18%	-1%	nt	nt	18µM*	2.1µM*
CCCCOC(=O)Nc1nnc(SCCOc2ccc(C)cc2)s1	8%	15%	7%	3%	-2%	3%
O=C(N/N=C\c1ccc(S(=O)(=O)O)o1)c1ccc2c(c1)OCO2	2%	-4%	nt	nt	-2%	?
C/C(=N\NS(=O)(=O)c1ccc(C)c([N+](=O)[O-])c1)c1cc2ccccc2o1	-3%	0%	0%	-3%	-2%	-10%
COc1ccc(S(=O)(=O)N(C)CC(=O)Nc2ccc3c(c2)OCCO3)cc1	-4%	-4%	nt	nt	-1%	2%
COc1ccc2cc3cc(C(=O)NCc4ccco4)oc3nc2c1	-1%	-4%	-17%	15%	13%	?
CCN1CCN(c2ccc(S(=O)(=O)N3CCOCC3)cc2NC(=O)COc2ccc(F)cc2Cl)CC1	1%	-2%	nt	nt	-8%	5%
C/C(=N\Nc1ccc(Cl)c(C(=O)O)c1)c1ccc(N2CCOCC2)cc1	27%	?	nt	nt	?	24µM*
Cn1cccc1-c1nc2ccc(NC(=O)c3cccs3)cc2[nH]1	0%	3%	41%	1%	?	?
COc1ccc(OCCSc2n[nH]c(N)n2)cc1	-2%	2%	-33%	-8%	?	-7%
CCOc1ccc(CSC(=N)N)cc1Cl	-1%	-10%	nt	nt	-20%	-2%
COc1ccc(-c2nc3ccccn3c2Cl)cc1	3.2µM*	0.79µM*	nt	nt	1.2µM*	0.43µM*
Cc1ccsc1/C=N/Nc1ncc(Cl)cc1Cl	2.8µM*	?	?	-10%	?	2.7µM*
CCS(=O)(=O)N1Cc2ccccc2CC1C(=O)Nc1ccc(C)cc1 (stereo not given)	0%	12%	9%	-3%	?	?
COc1cccc(/C=N/NC(=O)c2ccccc2NC(=O)c2ccco2)c1OC	0%	-3%	nt	nt	-2%	11µM*
